Results from ChEMBL document CHEMBL1157539, “Thousands of chemical starting points for antimalarial lead identification” (Nature, 2010).

Legend:
Format in all cases: functional
[1] = tested on: Plasmodium falciparum; assay: GSK_TCMDC: Inhibition of Plasmodium falciparum 3D7 in whole red blood cells, using parasite LDH activity as an index of growth. Test compounds present at 2uM
[2] = tested on: Plasmodium falciparum; assay: GSK_TCMDC: Inhibition of Plasmodium falciparum Dd2 in whole red blood cells, using parasite LDH activity as an index of growth. Test compounds present at 2uM
[3] = tested on: HepG2; assay: GSK_TCMDC: Percent inhibition of human HepG2 cell line. Test compounds present at 10uM.

COc1cc(C(=O)Nc2cccc(-c3cn4ccc(C)cc4n3)c2)cc(OC)c1OC
Inhibition [1]: 97%
Inhibition [2]: 83%
Inhibition [3]: 0%

O=c1nc2[nH]c3ccccc3n2c(=O)[nH]1
Inhibition [1]: 95%
Inhibition [2]: 0%
Inhibition [3]: 21%

Fc1ccc2[nH]c(-c3ccc(-c4ccc(CN5CCCCC5)cc4)s3)nc2c1.O=C(O)C(F)(F)F
Inhibition [1]: 92%
Inhibition [2]: 100%
Inhibition [3]: 42%

Nc1nc(N)c2c(Cc3ccc(Br)cc3)cccc2n1
Inhibition [1]: 99%
Inhibition [2]: 20%
Inhibition [3]: 28%

Cc1nc(SCC(=O)N2CCCC2=O)c2c(C)c(C)sc2n1
Inhibition [1]: 96%
Inhibition [2]: 0%
Inhibition [3]: 45%

COCCN1CCN(Cc2cccc(-c3ccc(-c4nc5ccccc5[nH]4)cc3)c2)CC1.O=C(O)C(F)(F)F
Inhibition [1]: 100%
Inhibition [2]: 50%
Inhibition [3]: 9%

CCOc1ccc2c(c1)N(C(=O)C=Cc1ccccc1)C(C)(C)c1ssc(=S)c1-2
Inhibition [1]: 83%
Inhibition [2]: 77%
Inhibition [3]: 3%

CCN(CC)CCNC(=O)c1ccc(Nc2ncc([N+](=O)[O-])c(Nc3ccccc3OC)n2)cc1.Cl
Inhibition [1]: 97%
Inhibition [2]: 58%
Inhibition [3]: 59%

O=C(NCCN1CCCC1)c1cccc(-c2ccc(-c3nc4cc(F)ccc4[nH]3)s2)c1
Inhibition [1]: 100%
Inhibition [2]: 4%
Inhibition [3]: 51%

Cl.NC(=O)c1ccccc1Nc1nc(Nc2cccc(N3CCN(CCO)CC3)c2)ncc1Cl
Inhibition [1]: 95%
Inhibition [2]: 98%
Inhibition [3]: 93%

COc1cc2nc(NCCN3CCOCC3)n3nc(-c4ccccc4)nc3c2cc1OC
Inhibition [1]: 96%
Inhibition [2]: 98%
Inhibition [3]: 15%

Cc1cccc2nc(-c3cccc(-c4cccc(NC(=O)C(C)CN5CCN(C)CC5)c4)c3)[nH]c12 (centres undefined)
Inhibition [1]: 99%
Inhibition [2]: 99%
Inhibition [3]: 17%

CC(C)Nc1nc(NCCc2c[nH]cn2)nc(NCc2ccc(Cl)c(Cl)c2)n1
Inhibition [1]: 88%
Inhibition [2]: 0%
Inhibition [3]: 0%

CCCC(=O)Nc1ccc(Nc2nc(C)cc(N3CCCC3)n2)cc1
Inhibition [1]: 100%
Inhibition [2]: 46%
Inhibition [3]: 31%

O=C(O)C(F)(F)F.Oc1ccc(CCNc2nc(NCCCOc3cccc(CN4CCCCC4)c3Cl)nc(N3CCNCC3)n2)cc1
Inhibition [1]: 100%
Inhibition [2]: 22%
Inhibition [3]: 26%

COc1ccc(CNC(=O)NC2CCN(c3ccnc(Nc4ccc(OC)cc4)n3)C2)cc1 (centres undefined)
Inhibition [1]: 87%
Inhibition [2]: 80%
Inhibition [3]: 27%

COc1cc(NC(=O)c2cc3c(C)nn(-c4cccc(C(F)(F)F)c4)c3s2)cc(OC)c1OC
Inhibition [1]: 100%
Inhibition [2]: 50%
Inhibition [3]: 0%

COc1c(C2CCN(CCCCNC(=O)c3ccc(-c4ccc(C(=O)C(F)(F)F)cc4)cc3)CC2)ccc2c1CCCC2
Inhibition [1]: 81%
Inhibition [2]: 33%
Inhibition [3]: 99%

CCC(C)(C)n1c(C)cc2c3c(N)nc(N)nc3ccc21
Inhibition [1]: 97%
Inhibition [2]: 85%
Inhibition [3]: 69%

CCN(CC)/C(=N\CCCCCC/N=C(\NC(=N)c1ccc(Cl)cc1)N(CC)CC)NC(=N)c1ccc(Cl)cc1
Inhibition [1]: 97%
Inhibition [2]: 99%
Inhibition [3]: 1%

Cc1ccc(C)c(S(=O)(=O)Nc2ccc(Br)cc2C(=O)Nc2cccc(C(F)(F)F)c2)c1
Inhibition [1]: 81%
Inhibition [2]: 98%
Inhibition [3]: 56%

NC(=O)c1ccc(C(=O)Nc2cccc(-c3cccc(-c4nc5cc(C(F)(F)F)ccc5[nH]4)c3)c2)cc1
Inhibition [1]: 100%
Inhibition [2]: 36%
Inhibition [3]: 63%

CN(C)C(C)(C)CN(Cc1ccc(-c2ccc(C(F)(F)F)cc2)cc1)C(=O)Cn1c(CCc2cccc(F)c2F)nc(=O)c2ccccc21.O=C(O)C(O)C(O)C(=O)O
Inhibition [1]: 95%
Inhibition [2]: 67%
Inhibition [3]: 64%

Cc1noc(C)c1-c1ccc2c(Nc3ccc([N+](=O)[O-])cc3)c(C(N)=O)cnc2c1.Cl
Inhibition [1]: 100%
Inhibition [2]: 98%
Inhibition [3]: 4%

Fc1ccc2[nH]c(-c3cccc(-c4ccc(CNCc5cnn(-c6ccccc6)n5)cc4)c3)nc2c1.O=C(O)C(F)(F)F
Inhibition [1]: 98%
Inhibition [2]: 22%
Inhibition [3]: 18%

O=S(=O)(Nc1cccc(CCN2CCC(N3CCCCC3)CC2)c1)c1ccccc1C(F)(F)F
Inhibition [1]: 82%
Inhibition [2]: 32%
Inhibition [3]: 21%

O=C(N[C@@H](Cc1ccccc1)CN1CCC(Oc2ccc(F)cc2)CC1)c1ccc(OCCCN2CCCCC2)cc1.O=C(O)C(F)(F)F
Inhibition [1]: 100%
Inhibition [2]: 92%
Inhibition [3]: 38%

CCC[C@@H]([C@@H](CC1CCCCC1)C(=O)N[C@@H](CCOC(=O)NCC)C(=O)Nc1nccs1)N(O)C=O
Inhibition [1]: 100%
Inhibition [2]: 79%
Inhibition [3]: 0%
